Source: the antibiotic and cytotoxicity screens of Wong et al. (2023)
Out of some 39,000 compounds screened, about 3,300 (8.5%) were called active. The full list was thinned out, with actives kept by preference.

The compounds below were run on HepG2 (assay: cytotoxicity call (relative viability < 0.9)). Settings: 10 µM.

| Structure (SMILES) | cytotoxicity call |
| --- | --- |
| C[C@@H]1CN([C@H](C)CO)C(=O)c2cc(NC(=O)Nc3ccc(F)cc3)ccc2O[C@@H](C)CCCCO[C@H]1CN(C)C(=O)Nc1ccc(F)cc1 | active |
| Cc1ccc(S(=O)(=O)N(C)C[C@@H]2OCCCC[C@H](C)Oc3ccc(NC(=O)Nc4ccc(F)cc4)cc3C(=O)N([C@H](C)CO)C[C@@H]2C)cc1 | inactive |
| C[C@@H]1CCCCO[C@H](CN(C)CC2CCCCC2)[C@@H](C)CN([C@H](C)CO)C(=O)c2cc(NC(=O)Nc3ccc(C(F)(F)F)cc3)ccc2O1 | active |
| CCS(=O)(=O)Nc1ccc2c(c1)C(=O)N(C)[C@@H]1CC[C@@H](CC(=O)N[C@H]3CCN(Cc4ccccc4)C3)O[C@@H]1CO2 | inactive |
| CC[C@@H](C)C(=O)O[C@H]1[C@@H]2CC3=C4CC(=O)O[C@@H](c5ccoc5)[C@]4(C)CC[C@@H]3[C@@](C)(C2=O)[C@@H](CC(=O)OC)C1(C)C | inactive |
| C[C@H](CO)N1C[C@H](C)[C@H](CN(C)S(=O)(=O)c2ccc(C#N)cc2)Oc2ncc(-c3ccc(F)cc3)cc2C1=O | inactive |
| O=C(C[C@@H]1C[C@H]2c3cc(NS(=O)(=O)c4ccc(F)cc4)ccc3O[C@H]2[C@H](CO)O1)NCc1ccccc1F | inactive |
| C[C@H](CO)N1C[C@H](C)[C@@H](CN(C)Cc2ccc(-c3ccccc3)cc2)Oc2ccc(NC(=O)Cc3ccccc3)cc2CC1=O | inactive |
| C[C@H]1CN([C@@H](C)CO)C(=O)c2cccc(NC(=O)c3nc4ccccc4s3)c2O[C@@H]1CN(C)Cc1ccc(C(=O)Nc2ccccc2N)cc1 | inactive |
| C[C@@H]1CN([C@H](C)CO)C(=O)c2cc(NS(=O)(=O)c3cn(C)cn3)ccc2O[C@@H](C)CCCCO[C@@H]1CN(C)C | inactive |
| COc1ccc(C=CC(=O)c2ccccc2)cc1 | active |
| COCC#Cc1ccc2c(c1)O[C@@H](CN(C)S(=O)(=O)c1ccc(F)cc1)[C@H](C)CN([C@@H](C)CO)S2(=O)=O | inactive |
| Cc1cc(Oc2ccnc3cc(Cl)ccc23)ccc1Cl | inactive |
| Cc1noc(C)c1NC(=O)N(C)C[C@H]1Oc2ccc(NS(=O)(=O)c3ccccc3)cc2CC(=O)N([C@@H](C)CO)C[C@@H]1C | inactive |
| C[C@H]1CN([C@@H](C)CO)C(=O)c2cc(NS(=O)(=O)c3ccccc3)ccc2O[C@@H]1CN(C)Cc1ccc(Cl)c(Cl)c1 | inactive |
| CN(C)CCCC[C@@H]1NC(=O)[C@H]2C[C@@H](C(=O)NCCCCCNC(=O)CS)[C@@H](c3ccc(O)cc3)N2C1=O | inactive |
| C[C@H](CO)N1C[C@H](C)[C@H](CN(C)Cc2ccc3c(c2)OCO3)OCCCC[C@H](C)Oc2ccc(NC(=O)Nc3ccccc3)cc2C1=O | active |
| CCCNC(=O)N(C)C[C@@H]1Oc2ncc(-c3ccc(C(=O)N(C)C)cc3)cc2C(=O)N([C@H](C)CO)C[C@H]1C | inactive |
| Cc1ccc(S(=O)(=O)N(C)C[C@@H]2OCCCC[C@H](C)Oc3ccc(NC(=O)Nc4ccccc4)cc3C(=O)N([C@H](C)CO)C[C@H]2C)cc1 | inactive |
| C[C@H](CO)N1C[C@H](C)[C@H](CN(C)C(=O)Nc2ccc(F)cc2)OCCCC[C@H](C)Oc2ccc(NC(=O)NC3CCCCC3)cc2C1=O | inactive |
| C[C@H](CO)N1C[C@H](C)[C@@H](CN(C)C(=O)Nc2ccc(F)cc2)OCCCC[C@H](C)Oc2ccc(NC(=O)CCC(F)(F)F)cc2C1=O | inactive |
| C=CCC[C@@H](Cc1ccc(F)cc1)C(=O)OC[C@H](Cc1c[nH]c2ccccc12)NC(=O)[C@@H](CC=C)CC(=O)N[C@H](CO)Cc1ccccc1 | inactive |
| C=CCOC(=O)[C@@H]1[C@H]2C(=O)O[C@H](c3ccccc3)[C@H](c3ccccc3)N2[C@H](c2ccc(OCCOC(=O)[C@H]3C[C@H]4C(=O)N[C@@H](CCCCNC(C)=O)C(=O)N4[C@H]3c3cccc(OCCO)c3)cc2)[C@@]12C(=O)Nc1ccc(I)cc12 | inactive |

| Structure (SMILES) | cytotoxicity call |
| --- | --- |
| C[C@@H]1CN([C@@H](C)CO)C(=O)c2cc(NS(C)(=O)=O)ccc2O[C@H]1CN(C)C(=O)Nc1ccc(C(F)(F)F)cc1 | inactive |
| Cc1noc(C)c1NC(=O)Nc1ccc2c(c1)C(=O)N([C@H](C)CO)C[C@H](C)[C@@H](CN(C)C(=O)Nc1ccccc1)OCCCC[C@H](C)O2 | inactive |
| C[C@@H]1CCCCO[C@H](CN(C)S(C)(=O)=O)[C@H](C)CN([C@@H](C)CO)C(=O)c2cc(NC(=O)CCCN(C)C)ccc2O1 | inactive |
| O=C(CCCCCNC(=O)OCc1ccc(CO[C@@H]2C[C@H](C3CCCCC3)C=C(C(=O)N3CCCCCCC3)O2)cc1)NO | inactive |
| C[C@@H]1CN([C@H](C)CO)C(=O)Cc2cc(NC(=O)CCC(F)(F)F)ccc2O[C@@H]1CN(C)Cc1ccc(Cl)c(Cl)c1 | inactive |
| O=C1N[C@H](Cc2ccccc2)COC(=O)[C@@H](Cc2ccc(F)cc2)CCC=CC[C@@H]1CC(=O)N(CCO)Cc1ccccc1 | inactive |
| O=C(Oc1cccc2cccnc12)c1ccccc1 | active |
| COc1ccc(NC(=O)N(C)C[C@@H]2OCCCC[C@@H](C)Oc3ccc(NC(=O)Nc4ccc(C(F)(F)F)cc4)cc3C(=O)N([C@H](C)CO)C[C@@H]2C)cc1 | inactive |
| CC(=O)n1nc(-c2cccnc2)nc1N | inactive |
| C[C@@H]1CCCCO[C@@H](CN(C)C(=O)Nc2cccc3ccccc23)[C@H](C)CN([C@@H](C)CO)C(=O)c2cc(NS(=O)(=O)c3ccc(Cl)cc3)ccc2O1 | inactive |
| Cc1noc(C)c1NC(=O)Nc1cccc2c1O[C@@H](CN(C)Cc1ccc(Oc3ccccc3)cc1)[C@H](C)CN([C@@H](C)CO)C2=O | inactive |
| C[C@H](CO)N1C[C@H](C)[C@@H](CN(C)Cc2ccncc2)Oc2ccc(NC(=O)Nc3cccc4ccccc34)cc2CC1=O | active |
| O=C(C[C@H]1CC[C@@H]2[C@H](COC[C@@H](O)CN2S(=O)(=O)c2ccc(Oc3ccccc3)cc2)O1)NCCN1CCCCC1 | inactive |
| C[C@@H]1CN([C@@H](C)CO)C(=O)c2cccc(NC(=O)c3ccc(-c4nccs4)cc3)c2O[C@H]1CN(C)S(=O)(=O)c1ccc(Cl)cc1 | inactive |
| C[C@H]1CN([C@@H](C)CO)C(=O)c2cc(C#CC3(O)CCCC3)cnc2O[C@@H]1CN(C)C(=O)Nc1ccc2c(c1)OCO2 | inactive |
| COc1ccc(S(=O)(=O)N(C)C[C@H]2Oc3ccc(NS(=O)(=O)c4ccc(F)cc4)cc3CC(=O)N([C@@H](C)CO)C[C@H]2C)cc1 | inactive |
| O=C(C[C@H]1C[C@@H]2c3cc(NC(=O)C4CCOCC4)ccc3O[C@@H]2[C@@H](CO)O1)NCc1ccc(Cl)cc1 | inactive |
| C[C@@H]1CN([C@@H](C)CO)C(=O)Cc2cc(NC(=O)Nc3ccc(F)cc3)ccc2O[C@H]1CN(C)Cc1ccc(-c2ccccc2)cc1 | active |
| C[C@H]1CN([C@@H](C)CO)C(=O)c2cccc(NC(=O)Nc3cccc4ccccc34)c2O[C@@H]1CN(C)S(=O)(=O)c1ccc(Cl)cc1 | inactive |
| C[C@@H]1CCCCO[C@H](CN(C)Cc2ccc3c(c2)OCO3)[C@H](C)CN([C@H](C)CO)C(=O)c2cc(NC(=O)Nc3cccc4ccccc34)ccc2O1 | inactive |
| CN(C)CC#Cc1ccc([C@H]2[C@@H](CO)N3CCCCN(C(=O)CN(C)C)C[C@@H]23)cc1 | inactive |
| Cc1noc(C)c1NC(=O)N(C)C[C@@H]1OCCCC[C@H](C)Oc2ccc(NC(=O)NC3CCCCC3)cc2C(=O)N([C@@H](C)CO)C[C@@H]1C | inactive |
| COc1ccc(S(=O)(=O)Nc2ccc3c(c2)C(=O)N([C@H](C)CO)C[C@@H](C)[C@H](CN(C)CC2CCCCC2)OCCCC[C@@H](C)O3)cc1 | inactive |

| Structure (SMILES) | cytotoxicity call |
| --- | --- |
| C=CCC[C@H](Cc1ccc(F)cc1)C(=O)OC[C@@H](Cc1c[nH]c2ccccc12)NC(=O)[C@H](CC=C)CC(=O)N(CCO)Cc1ccccc1 | active |
| COc1ccc(NC(=O)N(C)C[C@@H]2Oc3c(NC(=O)Nc4cccc5ccccc45)cccc3C(=O)N([C@H](C)CO)C[C@@H]2C)cc1 | inactive |
| CC(C)c1cccc(C(C)C)c1NC(=O)Cc1cccs1 | inactive |
| COc1cccc(S(=O)(=O)Nc2ccc3c(c2)[C@@H]2C[C@@H](CC(=O)NCc4cccc(F)c4)O[C@@H](CO)[C@@H]2O3)c1 | inactive |
| C[C@@H]1CN([C@@H](C)CO)C(=O)c2ccccc2-c2ccccc2CO[C@@H]1CN(C)Cc1ccc(-c2ccccc2)cc1 | inactive |
| C[C@@H]1CN([C@@H](C)CO)C(=O)Cc2cc(NC(=O)Nc3cccc4ccccc34)ccc2O[C@H]1CN(C)S(=O)(=O)c1cccs1 | inactive |
| C[C@H](CO)N1C[C@H](C)[C@@H](CN(C)Cc2ccc(Cl)c(Cl)c2)Oc2ccc(NC(=O)Nc3ccc(F)cc3)cc2CC1=O | active |
| Cc1ccc(S(=O)(=O)N(C)C[C@H]2OCCCC[C@@H](C)Oc3ccc(NC(=O)Nc4ccc(F)cc4)cc3C(=O)N([C@H](C)CO)C[C@H]2C)cc1 | inactive |
| C[C@@H]1CCCCO[C@@H](CN(C)Cc2ccc3c(c2)OCO3)[C@H](C)CN([C@H](C)CO)C(=O)c2cc(NS(=O)(=O)c3ccc(Cl)cc3)ccc2O1 | active |
| C[C@@H]1CN([C@@H](C)CO)C(=O)c2cccc(NS(=O)(=O)c3ccc(F)cc3)c2O[C@@H]1CN(C)C(=O)Nc1ccc(C(F)(F)F)cc1 | active |
| COc1ccc(S(=O)(=O)N(C)C[C@@H]2Oc3ccc(NC(=O)Nc4cccc5c4CCCC5)cc3CC(=O)N([C@@H](C)CO)C[C@@H]2C)cc1Cl | inactive |
| Cc1noc(C)c1NC(=O)Nc1ccc2c(c1)C(=O)N([C@@H](C)CO)C[C@@H](C)[C@H](CN(C)S(=O)(=O)c1ccccc1)OCCCC[C@@H](C)O2 | inactive |
| C[C@@H]1CCCCO[C@@H](CN(C)C(=O)Cc2ccccc2)[C@@H](C)CN([C@H](C)CO)C(=O)c2cc(NC(=O)C3CCCCC3)ccc2O1 | inactive |
| O=C(C[C@@H]1CC[C@@H]2[C@H](COC[C@H](O)CN2Cc2cccc(C(F)(F)F)c2)O1)NCCc1ccncc1 | inactive |
| C[C@H]([C@H](C)N1CC(=O)NC(=O)C1)N1CC(=O)NC(=O)C1 | inactive |
| C[C@H](CO)N1C[C@H](C)[C@H](CN(C)Cc2ccc(-c3ccccc3)cc2)Oc2ccc(NC(=O)CCC(F)(F)F)cc2C1=O | active |
| COCC(=O)Nc1ccc2c(c1)CC(=O)N2 | inactive |
| Cc1ccc(S(=O)(=O)N(C)C[C@@H]2OCCCC[C@H](C)Oc3ccc(NS(=O)(=O)c4ccc(F)cc4)cc3C(=O)N([C@H](C)CO)C[C@H]2C)cc1 | inactive |
| C[C@@H]1CN([C@@H](C)CO)C(=O)c2cc(NC(=O)CCC(F)(F)F)ccc2O[C@H]1CN(C)Cc1ccc(-c2ccccc2)cc1 | active |
| Cc1noc(C)c1S(=O)(=O)N(C)C[C@@H]1Oc2ccc(NC(=O)Nc3ccccc3)cc2CC(=O)N([C@@H](C)CO)C[C@H]1C | inactive |
| O=C(NCC1CC1)[C@@H]1[C@@H](CO)[C@@H]2Cn3c(cccc3=O)[C@H]1N2C(=O)c1cccnc1 | inactive |
| CN1CCN(C(=O)C[C@@H]2CC[C@@H](NC(=O)Cc3ccccn3)[C@@H](CO)O2)CC1 | inactive |
